A selection: hits, their analogues and other compounds. The true share with any hit is near 3.8%.
GDH-TPI counter-1 – GDH-TPI coupling enzyme inhibitors, primary screen, artefact control for M. tuberculosis FBA inhibitor project, biochemical, absorbance, full deck; inhibition, % at 4.8 µM; GDH-TPI coupled enzyme counterscreen, NADH absorbance; actives 1.2% (n = 360,000); in the data active = inhibition above about 30%
FBA Mtb inh – Mtb FBA enzyme inhibitors, primary screen, biochemical, fluorescence, strain H37Rv. inhibition, % at 1 µM. AID 588726, 2011. purified M. tuberculosis FBA, fluorescence read-out. actives 2.3% (n = 360,000)
Target sequence (P9WQA3 whole entry, looked up): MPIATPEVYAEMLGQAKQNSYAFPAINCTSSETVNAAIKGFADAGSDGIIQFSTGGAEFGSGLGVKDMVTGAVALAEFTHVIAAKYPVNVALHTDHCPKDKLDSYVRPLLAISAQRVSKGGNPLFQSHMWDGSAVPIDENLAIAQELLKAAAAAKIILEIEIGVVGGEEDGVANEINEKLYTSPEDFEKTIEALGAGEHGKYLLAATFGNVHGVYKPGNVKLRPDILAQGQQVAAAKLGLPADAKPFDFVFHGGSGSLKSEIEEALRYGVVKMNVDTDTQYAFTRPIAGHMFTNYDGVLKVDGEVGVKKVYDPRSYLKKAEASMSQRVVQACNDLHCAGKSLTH
PrP 5UTR inh – inhibition of PrP 5' UTR reporter expression | cell-based PrP 5' UTR mRNA reporter, plate reader | actives 0.35% (n = 340,000) | inhibition, % (no concentration beside the values) | AID 488862, 2010; in the data active = inhibition above about 52%
Mtb hypoxia inh – PubChem AID 1159583 | M. tuberculosis hypoxia-regulated fluorescent reporter, fluorescence | fluorescence inhibition, % (test concentration not listed) | actives 0.1% (n = 300,000); in the data active = fluorescence inhibition mostly above about 23%, no sharp cut-off; inactive = mostly below about 17%
Y pestis TopoI – Yersinia pestis topoisomerase I inhibitors, primary screen, biochemical, cleavage product accumulation, plate reader, single point; DNA topoisomerase I (Yersinia pestis CO92); Y. pestis Topo-I cleavage product accumulation; activity, % at 10 µM; actives 0.064% (n = 360,000); in the data active = activity above about 50%, passing the limit was not always enough
PrPC surface inh – inhibitors of human cell surface prion protein PrPC, primary screen, cell-based, TR-FRET. inhibition, % at 13.8 µM. TR-FRET read-out. actives 0.43% (n = 370,000). AID 720596, 2013. Major prion protein (Homo sapiens), P04156; in the data active = inhibition above about 24%
Mtb FBA inh conf – M. tuberculosis aldolase blockers, biochemical, fluorescence, strain H37Rv, confirmation. shares compounds with FBA Mtb inh. purified M. tuberculosis FBA, fluorescence read-out. inhibition, % at 1 µM. actives 78% (n = 5,600). AID 651616, 2012
GDH-TPI counter-2 – GDH-TPI coupling enzyme inhibitors, artefact control for M. tuberculosis FBA inhibitor project, biochemical, fluorescence, high throughput | shares compounds with FBA Mtb inh | GDH-TPI coupled enzyme counterscreen | inhibition, % at 1 µM | actives 81% (n = 5,600) | AID 652141, 2013; in the data active = inhibition above about 10%
GDH-TPI dose – GDH-TPI coupling enzyme inhibitors, dose response, artefact control for M. tuberculosis FBA inhibitor project, biochemical, fluorescence, IC50; shares compounds with FBA Mtb inh; GDH-TPI coupled enzyme assay, artifact counterscreen; IC50, µM; actives 79% (n = 170); AID 652145, 2013; call rule not given here
Each line names hits and unclear results; the compound was inactive in the other large screens (follow-up assays come after a bar, where shown). Cut-off read from the data, not from the text of the source, unless noted: active = inhibition above about 27%; inactive = the rest.

CCC(c1nnnn1CC1CCCO1)N(CCCO)Cc1cc2cccc(C)c2[nH]c1=O (stereo unspecified)	none
Cc1cc(C(=O)NC(c2ccccc2)[C@]2(C)CC2C(C)C(=O)Nc2ccc3ccccc3c2)no1 (stereo partly specified)	none (no result: GDH-TPI counter-1, FBA Mtb inh, PrP 5UTR inh, Y pestis TopoI, PrPC surface inh)
CC1=Nc2cc(C(=O)NCC3CCCO3)ccc2Sc2ccc(C)cc21 (stereo unspecified)	none
CCN1C(=O)C2C(c3ccc(C)cc3)N3C(=O)N(c4cccc(Cl)c4)C(=O)[C@@]3(Cc3ccc(Cl)cc3)C2C1=O (stereo partly specified)	none (no result: GDH-TPI counter-1, FBA Mtb inh, PrP 5UTR inh, Y pestis TopoI, PrPC surface inh)
COc1ccc(NS(=O)(=O)c2cccc(C(=O)NN=Cc3ccccn3)c2)cc1	none (no result: GDH-TPI counter-1, FBA Mtb inh, PrP 5UTR inh, Y pestis TopoI, PrPC surface inh)
CS(=O)(=O)Cc1cc(Sc2ccccc2)nc(-c2ccncc2)n1	FBA Mtb inh 34 | Mtb FBA inh conf inactive | GDH-TPI counter-2 inactive
CCOC(=O)c1[nH]c2ccc(OC)cc2c1NC(=O)CCN1CCc2ccccc2C1	FBA Mtb inh 40 (no result: Mtb hypoxia inh) | Mtb FBA inh conf 87 | GDH-TPI counter-2 83
CCOC(=O)C1C2COc3ccc(OC)cc3C2N2C(=O)CNC(=O)[C@@]12C (stereo partly specified)	none (no result: GDH-TPI counter-1, FBA Mtb inh, PrP 5UTR inh, Y pestis TopoI, PrPC surface inh)
COc1cccc(N=c2oc3ccccc3cc2-c2nc3ccccc3[nH]2)c1	none
Cc1ccc(-c2nnc(SCC(=O)Nc3ccc(-c4nc5ccc(C)cc5s4)cc3)n2Cc2ccco2)cc1	none (no result: GDH-TPI counter-1, FBA Mtb inh, PrP 5UTR inh, Mtb hypoxia inh, Y pestis TopoI)
CCCOC(=O)c1ccc(Oc2coc3c(CN(CC)CC)c(O)ccc3c2=O)cc1	FBA Mtb inh 55 | Mtb FBA inh conf inactive | GDH-TPI counter-2 12
Cc1ccc(NS(=O)(=O)c2ccc(Br)cc2)nc1	FBA Mtb inh 28.4 | Mtb FBA inh conf active | GDH-TPI counter-2 active
CCCCCCCCN1C(CC(=O)OC)c2cc(C(F)(F)F)ccc2S1(=O)=O (stereo unspecified)	none (no result: GDH-TPI counter-1, FBA Mtb inh, PrP 5UTR inh, Y pestis TopoI, PrPC surface inh)
CCCOc1ccc2cc(C(=O)NCc3ccccc3)c(=O)oc2c1	FBA Mtb inh 44 | Mtb FBA inh conf 50 | GDH-TPI counter-2 39
CC(=O)Cn1c2ccccc2n2nc(CCC(=O)O)c(=O)nc12	none
Cc1ccccc1-c1nc2cc(NC(=O)C3CC3)ccc2o1	FBA Mtb inh 107 | Mtb FBA inh conf inactive | GDH-TPI counter-2 15
CCCc1cc(=O)oc2cc(OCC(=O)NCCCN3CCOCC3)c(Cl)cc12	none
Fc1ccc(C2=NN(c3ccccc3)C(c3ccco3)C2)cc1 (stereo unspecified)	FBA Mtb inh 48 | Mtb FBA inh conf 60 | GDH-TPI counter-2 48
CCOC(=O)c1[nH]c2ccc(F)cc2c1NC(=O)c1ccccc1C(=O)O	FBA Mtb inh 59 | Mtb FBA inh conf inactive | GDH-TPI counter-2 inactive
COc1ccc(C(CNC(=O)c2ccc(-n3cnnn3)cc2)N2CCOCC2)cc1 (stereo unspecified)	FBA Mtb inh 43 (no result: Mtb hypoxia inh) | Mtb FBA inh conf 175 | GDH-TPI counter-2 153
O=[N+]([O-])c1c(NCCO)cc(N2CCCCC2)c2nonc12	none
CC(C)Nc1nc(-c2ccccc2CO)c2sccc2n1	FBA Mtb inh 73.7 (no result: PrP 5UTR inh, Mtb hypoxia inh) | Mtb FBA inh conf 77.2 | GDH-TPI counter-2 58.5
COc1ccc2c(OC)c3ccoc3nc2c1OC	FBA Mtb inh 96 (no result: Mtb hypoxia inh) | Mtb FBA inh conf 192 | GDH-TPI counter-2 166
C#CCOCCOCCOCCNc1nc(N2CCN(C(=O)C(CCC(=O)O)n3cc(C(N)CO)nn3)CC2)nc(N2CCN(C(=O)C(CCC(=O)O)n3cc(C(N)C(C)CC)nn3)CC2)n1 (stereo unspecified)	none (no result: GDH-TPI counter-1, FBA Mtb inh, PrP 5UTR inh, Y pestis TopoI, PrPC surface inh)
COc1ccc2c(c1OC)C(=O)OC2Nc1nc(-c2ccc(-c3ccccc3)cc2)cs1 (stereo unspecified)	FBA Mtb inh 34 | Mtb FBA inh conf inactive | GDH-TPI counter-2 inactive | GDH-TPI dose 9.5
COc1ccccc1N1CCN(C(=O)c2cc3c(=O)n4cccc(C)c4nc3s2)CC1	FBA Mtb inh 41 | Mtb FBA inh conf active | GDH-TPI counter-2 180
C=CCn1c(SCC(=O)Nc2ccc(-c3nc4ccc(C)cc4s3)cc2)nnc1-c1ccccc1	FBA Mtb inh 41 | Mtb FBA inh conf active | GDH-TPI counter-2 active
N#C/C(=C\c1c(Oc2ccc(Cl)cc2)nc2ccccn2c1=O)C(=O)NC1CCS(=O)(=O)C1 (stereo unspecified)	FBA Mtb inh 86 | Mtb FBA inh conf active | GDH-TPI counter-2 182
